High-throughput results as filed in PubChem BioAssay.
ATXN viability – Viability Counterscreen for Primary qHTS for Inhibitors of ATXN expression. S2 cells (HEK-293 line with an ATXN2-luciferase reporter) viability, CellTiter-Fluor protease fluorescence, 24 h. Potency, µM (doses to about 56.7 µM), most hits filed as cytotoxic. actives 0.49% (n = 400,000); further: nearly all actives have a fitted effect of over 40% in size
ATXN2 expr inh – Primary qHTS for Inhibitors of ATXN expression | actives 0.72% (n = 360,000) | Potency, µM (titrated, usually from 57 µM), for inactives: at the top dose activity change, negative = inhibition, hits mostly inhibitors | HEK-293 ATXN2-luciferase reporter, luminescence, 24 h; further: on the % scale 0 is the no-effect control and ±100 the full control effect; nearly all actives have a fitted effect of over 55% in size
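ATXN2-luciferase reporter cells (luciferase flanked by upstream and downstream ATXN2 gene portions) were treated 24 h at 37 °C with compounds at up to 57 uM. SteadyGlo luminescence gave expression; GF-AFC fluorescence gave viability.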
HepG2 viability – qHTS for Inhibitors of TGF-b: Cytotox Counterscreen | AID 588856, 2011 | Potency, µM (series often up to 46.1 µM), for the others: top-dose activity change, negative = cytotoxicity, actives largely listed as cytotoxic | actives 0.76% (n = 410,000) | HepG2 CAGA-GFP viability, ATP luminescence, 18 h
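CellTiter-Glo luminescence gave cytotoxicity after 18 hours at 37 degrees C. The cells were HepG2 CAGA-GFP in 1% FBS DMEM, stimulated with 500 pg/mL TGF-beta after compound addition. %Activity was normalised to no-cell wells (complete cell-killing) and DMSO (no toxicity), and curves were fitted and classified.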
KB-V1 cytotox – qHTS assay for MDR1-selective chemotherapeutics: Primary screen using the drug-selected MDR subline cells KB-V1; KB-V1 MDR cells viability, CellTiter-Glo, 72 h; Potency, µM (doses to about 46.1 µM), actives largely listed as cytotoxic; actives 3.4% (n = 400,000); further: on the % scale 0 is the no-effect control and ±100 the full control effect; nearly all actives have a fitted effect of over 60% in size
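In this primary screen, KB-V1 cells overexpressing P-gp are incubated with library compounds (lowest to highest concentration) for 72 h at 37 degrees C before a luminescent ATP viability read.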
KB-3-1 tox – qHTS assay for MDR1-selective chemotherapeutics: Primary screen using the parental adenocarcinoma cell KB-3-1 | KB-3-1 viability, CellTiter-Glo ATP luminescence, 72 h | Potency, µM (top dose mostly 46.1 µM), usual class: cytotoxic | actives 1.4% (n = 400,000); further: on the % scale 0 is the no-effect control and ±100 the full control effect; nearly all actives have a fitted effect of over 60% in size
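Parental KB-3-1 adenocarcinoma cells in phenol-red-free DMEM with 10% FBS were pin-treated with compounds at several concentrations, incubated 72 h at 37 °C, and viability read by CellTiter-Glo luminescence; concentration-effect curves were fitted after normalization.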
TGFb inhibitor – qHTS for Inhibitors of TGF-b. Potency, µM (doses to about 46.1 µM), without a hit: at the highest dose activity, negative = inhibition, most hits filed as inhibitors. actives 1.2% (n = 410,000). HepG2 CAGA-GFP TGF-b/SMAD3 reporter, GFP fluorescence, 18 h; TGF-beta stimulated, 500 pg/mL final. AID 588855, 2011; further: on the % scale 0 is the no-effect control and ±100 the full control effect; nearly all actives have a fitted effect of over 65% in size
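First, reporter cells (HEPG2 CAGA-GFP) rested 2 h at 37 degrees C. Next, compounds were pinned in and TGF-beta added to 500 pg/mL final. After 18 h, GFP was imaged per cell and summed per well.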
* hit, by the source's call. An excerpt weighted towards active compounds, which were near 5.9% of everything screened. The call rests on the fitted dose curve; in most records, active means well fitted curve in the direction sought with a large enough effect; inconclusive means small, poorly fitted or top-dose-only effect, or another doubt; inactive means no such curve, though single readings can be large; an effect the other way counts as inactive or inconclusive. Potency means the concentration at half of the fitted maximal effect.

How did Cc1ccccc1NC(=S)NCc1ccc2c(c1)cc(C)n2C do in these assays?
ATXN viability: inconclusive; ATXN2 expr inh: inconclusive; HepG2 viability: -53%; KB-V1 cytotox: 21µM*; KB-3-1 tox: inconclusive; TGFb inhibitor: 11µM*

Results for COc1ccccc1Cn1cc(C(=O)c2ccc(F)cc2)c(=O)c2cc3c(cc21)OCO3 ?
ATXN viability: inactive; ATXN2 expr inh: -2%; HepG2 viability: 0%; KB-V1 cytotox: inactive; KB-3-1 tox: inactive; TGFb inhibitor: 14%

Results for CCCc1cnc(Nc2nc(C(N)Cc3ccc(C(F)(F)F)cc3)cs2)nc1 (centres undefined) ?
ATXN2 expr inh: -16%; HepG2 viability: 11µM*; KB-V1 cytotox: inconclusive; KB-3-1 tox: inconclusive; TGFb inhibitor: inconclusive

How did CC(C)Oc1ccc(-c2nc(-c3cccnc3)no2)cc1 do in these assays?
HepG2 viability: -24%; KB-V1 cytotox: inactive; KB-3-1 tox: inactive; TGFb inhibitor: 28%

How did O=C(N/N=C/c1cccs1)c1cc(-c2ccncc2)nc2ccccc12 do in these assays?
ATXN viability: inactive; ATXN2 expr inh: -23%; HepG2 viability: -22%; KB-V1 cytotox: 1.8µM*; KB-3-1 tox: inconclusive; TGFb inhibitor: inconclusive

How did Cc1cc2c(cc1C)-n1nnnc1C(N1CCN(CC(=O)N3CCCC3)CC1)C(=O)N2 (centres undefined) do in these assays?
KB-V1 cytotox: inactive; KB-3-1 tox: inactive

What do the screens show for `CCCN1C(C(=O)c2ccccc2)=C(OC(=O)c2ccc(F)cc2)c2ccccc2S1(=O)=O`?
HepG2 viability: -56%; TGFb inhibitor: 18µM*

How did Cc1ccccc1-c1cnc(-c2ccncc2)nc1C1CCCN(Cc2ccccc2O)C1 (centres undefined) do in these assays?
ATXN viability: inactive

Results for Cc1nc2c(OCc3ccc(Cl)cc3Cl)cccn2c1N(C)Cc1cccs1 ?
ATXN2 expr inh: 8.9µM*; HepG2 viability: 11µM*; KB-V1 cytotox: inconclusive; KB-3-1 tox: inconclusive; TGFb inhibitor: inconclusive

Results for COc1ccc(CNC(=O)c2cc3c(=O)n(Cc4ccco4)ccc3nc2C)cc1 ?
HepG2 viability: -12%; TGFb inhibitor: inconclusive

How did O=C1c2ccccc2C(=O)N1CCCc1nc2ccccc2c(=O)n1Cc1ccco1 do in these assays?
ATXN viability: inactive; ATXN2 expr inh: 2%; HepG2 viability: 10%; KB-V1 cytotox: inconclusive; KB-3-1 tox: inactive; TGFb inhibitor: 0%

How did CCN1C(C(=O)c2ccccc2)=C(OC(=O)C(C)C)c2ccccc2S1(=O)=O do in these assays?
ATXN viability: inactive; ATXN2 expr inh: -29%; HepG2 viability: -38%; KB-V1 cytotox: inconclusive; KB-3-1 tox: inconclusive; TGFb inhibitor: 11µM*

How did CN(CCCc1cnc[nH]1)C(=S)NCCCN(Cc1ccc(Cl)cc1)c1ccc(Br)cn1 do in these assays?
HepG2 viability: -91%; KB-V1 cytotox: inconclusive; KB-3-1 tox: inactive; TGFb inhibitor: 7.1µM*

Results for Cc1csc(SCC(=O)Nc2cccc(C)c2C)n1 ?
ATXN viability: inactive; ATXN2 expr inh: -4%; HepG2 viability: 3%; KB-V1 cytotox: 16µM*; KB-3-1 tox: inactive; TGFb inhibitor: 3%

How did COCCNC(=O)C1CCC(Cn2c(=S)[nH]c3ccccc3c2=O)CC1 (centres undefined) do in these assays?
ATXN viability: inactive; ATXN2 expr inh: -4%; HepG2 viability: -22%; KB-V1 cytotox: inactive; KB-3-1 tox: inactive; TGFb inhibitor: -7%

Results for O=C(Cn1nc(-c2ccccc2F)ccc1=O)Nc1ccc(S(=O)(=O)N2CCCCCC2)cc1 ?
ATXN viability: inactive; ATXN2 expr inh: -23%; HepG2 viability: 15%; KB-V1 cytotox: 13µM*; KB-3-1 tox: inactive; TGFb inhibitor: inconclusive

How did O=C(O)C1Nc2c(Cl)cc(Cl)c(Cl)c2C2C=CCC12 (centres undefined) do in these assays?
ATXN viability: inactive; HepG2 viability: 1%; KB-V1 cytotox: inactive; KB-3-1 tox: inactive; TGFb inhibitor: -6%

Results for Cc1ccc(-c2nc3ccccc3c(=O)n2N)cc1 ?
ATXN viability: inactive; HepG2 viability: -5%; KB-V1 cytotox: inactive; KB-3-1 tox: inactive; TGFb inhibitor: 23%

What do the screens show for `Cc1ccc(-c2nc3ccccc3c(=O)n2Cc2ccccc2)cc1`?
ATXN viability: inconclusive; ATXN2 expr inh: -14%; HepG2 viability: 2%; KB-V1 cytotox: 13µM*; KB-3-1 tox: inactive; TGFb inhibitor: -2%

What do the screens show for `Cc1ccc(NCC(=O)N/N=C\c2ccc([N+](=O)[O-])o2)cc1`?
ATXN viability: inactive; ATXN2 expr inh: -25%; HepG2 viability: 13µM*; KB-V1 cytotox: inconclusive; KB-3-1 tox: inactive; TGFb inhibitor: 11µM*

How did CC(=O)Nc1cc(-c2cccc(F)c2)cn2c(-c3ccc(S(C)(=O)=O)cc3)cnc12 do in these assays?
ATXN viability: inactive; ATXN2 expr inh: -15%; HepG2 viability: 0%; KB-V1 cytotox: inactive; KB-3-1 tox: inactive; TGFb inhibitor: 19%

How did O=C(CSc1nc2ccc(Nc3nc(N4CCOCC4)nc(N4CCOCC4)n3)cc2s1)Nc1ccccc1Cl do in these assays?
ATXN viability: inactive; ATXN2 expr inh: 15%; HepG2 viability: 4%; KB-V1 cytotox: inconclusive; KB-3-1 tox: inconclusive; TGFb inhibitor: -23%

What do the screens show for `COc1cccc(-c2csc(N3CCN(C(=O)Nc4ccc(F)cc4)CC3)n2)c1`?
ATXN viability: inactive; ATXN2 expr inh: -22%; HepG2 viability: -19%; KB-V1 cytotox: inconclusive; KB-3-1 tox: inconclusive; TGFb inhibitor: -18%

What do the screens show for `O=C(C[n+]1cc(-c2ccccc2)n2c1CCC2)Nc1nc(-c2ccccc2)cs1`?
ATXN viability: inactive; ATXN2 expr inh: 10%; HepG2 viability: -29%; KB-V1 cytotox: inactive; KB-3-1 tox: 16µM*; TGFb inhibitor: 9%

What do the screens show for `Cc1cc(C(=O)COC(=O)c2ccco2)c(C)n1Cc1ccco1`?
ATXN viability: inactive; HepG2 viability: 38%; KB-V1 cytotox: inactive; KB-3-1 tox: inactive; TGFb inhibitor: -1%
